Measured values as given in PubChem BioAssay (EPA / NIEHS).
“And” between values parts separate entries of the source, which are not always exact repeats. Identical values can stand only once. Results filed as inconclusive are left out. More than one record can exist for a structure, and the calls need not agree. The source made the active and inactive calls. The calls were made as follows, unless noted: active = hit-call score of the fitted dose curve at least 0.9, where 1 is the maximum; inactive = score below 0.9.

Legend:
[1] = ATG_TAL_CIS: Attagene CIS-FACTORIAL HepG2 Assay for human TAL Basal Promoter (AID 2282966); conditions: HepG2 Attagene cis-factorial TAL promoter reporter; actives raise or lower the signal;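 also: background control endpoint measuring basal TAL promoter reporter mRNA not a specific factor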
Outline: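 Fluorescence of labelled reporter cDNA fragments, resolved by capillary electrophoresis, gave the readout. Human HepG2 liver cells carried transiently transfected cis-element reporter units and were treated for 24 hours; activity was fitted bidirectionally against DMSO.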

[2] = ATG_TGFb_CIS: Attagene CIS-FACTORIAL HepG2 Assay for human Transforming Growth Factor (TGF) (AID 2282967); conditions: HepG2 Attagene CIS TGFb reporter, mRNA transcription; actives raise or lower the signal
Outline: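 HepG2 cells transiently transfected with cis-promoter-driven multiple reporter units measure endogenous TF activity; reporter mRNA quantified at 24 h by RT-PCR, FAM labeling, HpaI digestion and capillary electrophoresis. Bidirectional fit vs DMSO.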

[3] = ATG_VDRE_CIS: Attagene CIS-FACTORIAL HepG2 Assay for human Vitamin D Receptor Element (VDRE) (AID 2282968); conditions: HepG2 VDRE cis-reporter transcription, actives raise or lower the signal
Outline: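 HepG2 cells transiently transfected with cis-element reporter units, dosed 24 h; reporter mRNA measured by RT-PCR, 6-FAM labeling, HpaI digestion and capillary electrophoresis. Activity fitted bidirectionally against DMSO baseline.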

[4] = target: Estrogen receptor (Homo sapiens) (UniProt P03372); experiment: ATG_ERa_TRANS: Attagene TRANS-FACTORIAL HepG2 Assay for human Estrogen Receptor alpha (ERa) (AID 2282970; active = hit-call score of the fitted dose curve at least 0.9, where 1 is the maximum); conditions: HepG2 Attagene TRANS ERa GAL4 reporter, mRNA
Outline: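 Human liver HepG2, transient transfection of multiple GAL4-UAS reporter units; TRANS format (exogenous NR-Gal4 chimera). 24 h dosing. Readout: reporter mRNA, RT-PCR, 6-FAM primer extension, HpaI digest, capillary electrophoresis. Positive direction vs DMSO.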

[5] = target: X-box-binding protein 1 (Homo sapiens) (UniProt P17861); experiment: ATG_Xbp1_CIS: Attagene CIS-FACTORIAL HepG2 Assay for human X-box Binding Protein 1 (XBP1) (AID 2282972); conditions: HepG2 XBP1 cis-element reporter, Attagene multiplex; actives raise or lower the signal
Outline: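 HepG2 cells transiently transfected with cis-regulated multiple reporter transcription units; endogenous transcription factor activity measured 24 hours after chemical dosing. Reporter mRNA quantified by RT-PCR, 6-FAM primer extension, HpaI digestion and capillary electrophoresis; bidirectional fitting versus DMSO.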

[6] = ATG_GAL4_TRANS: Attagene TRANS-FACTORIAL HepG2 Assay for GAL4 (Internal Marker) (AID 2282976; active = hit-call score of the fitted dose curve at least 0.9, where 1 is the maximum); conditions: HepG2 Attagene TRANS GAL4 internal marker reporter
Outline: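 First, HepG2 cells were transfected with reporter units under GAL4-UAS control. Next, they were treated with chemical for 24 h. Finally, RNA was reverse-transcribed, PCR-amplified, FAM-labelled and resolved by capillary electrophoresis, with induction scored against DMSO.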

[7] = target: Bile acid receptor (Homo sapiens) (UniProt Q96RI1); experiment: ATG_FXR_TRANS: Attagene TRANS-FACTORIAL HepG2 Assay for Farnesoid X Receptor (FXR) (AID 2282979; active = hit-call score of the fitted dose curve at least 0.9, where 1 is the maximum;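 also: hits raise reporter mRNA above DMSO so AC50 marks FXR activation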); conditions: HepG2 Attagene TRANS FXR-GAL4 reporter transcription
Outline: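 Transient transfection of HepG2 with multiplexed GAL4-UAS reporter units; exogenous FXR-GAL4 chimera. Dose 24 h → TriZol RNA → oligo(dT) RT → PCR, 6-FAM primer extension, HpaI cut → CE. Gain vs DMSO.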

[8] = target: Oxysterols receptor LXR-beta (Homo sapiens) (UniProt P55055); experiment: ATG_LXRb_TRANS: Attagene TRANS-FACTORIAL HepG2 Assay for human Liver X Receptor beta (LXRb) (AID 2282981; active = hit-call score of the fitted dose curve at least 0.9, where 1 is the maximum); conditions: HepG2 Attagene TRANS GAL4-LXRb reporter, mRNA
Outline: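 HepG2 cells transiently transfected with multiple reporter transcription units carrying chimeric NR-Gal4 proteins acting on GAL4-UAS reporters; compound exposure 24 h. Reporter mRNA quantified by RT-PCR, 6-FAM labelling, HpaI digestion and capillary electrophoresis; gain of signal versus DMSO.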

[9] = target: Hepatocyte nuclear factor 4-alpha (Homo sapiens) (UniProt P41235); experiment: ATG_HNF4a_TRANS: Attagene TRANS-FACTORIAL HepG2 Assay for human Hepatocyte Nuclear Factor 4 alpha (HNF4a) (AID 2282982; active = hit-call score of the fitted dose curve at least 0.9, where 1 is the maximum); conditions: HepG2 HNF4a transactivation reporter, mRNA readout
Outline: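 HepG2 cells transiently transfected with multiplexed GAL4-UAS reporter units responsive to chimeric NR-GAL4 proteins; compound exposure 24 h. Reporter mRNA quantified by RT-PCR, 6-FAM labelling, HpaI digestion and capillary electrophoresis; gain of signal versus DMSO baseline.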

[10] = ATG_M_06_TRANS: Attagene TRANS-FACTORIAL HepG2 Assay for M06 Transcription Factor (Internal Marker) (AID 2282983; active = hit-call score of the fitted dose curve at least 0.9, where 1 is the maximum;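 as to AC50: potency for rise in reporter mRNA above DMSO baseline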); conditions: HepG2 Attagene TRANS M06 internal marker reporter
Outline: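 Transfect HepG2 with MRTUs → dose compounds 24 h → isolate RNA, oligo(dT) RT → PCR with reporter primers → 6-FAM primer extension → HpaI digest → CE fragment analysis. Positive direction vs DMSO.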

[11] = ATG_M_32_TRANS: Attagene TRANS-FACTORIAL HepG2 Assay for M32 Transcription Factor (Internal Marker) (AID 2282984; active = hit-call score of the fitted dose curve at least 0.9, where 1 is the maximum;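 also: transcript level of a background control reporter unit measured by RT-PCR and capillary electrophoresis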); conditions: HepG2 Attagene TRANS M32 internal marker reporter
Outline: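 HepG2 cells transiently transfected with multiple GAL4-UAS reporter transcription units, dosed for 24 hours; reporter mRNA quantified by RT-PCR, 6-FAM primer extension, HpaI digestion and capillary electrophoresis. Gain-of-signal fitted versus DMSO baseline; internal background-control marker.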

[12] = target: Nuclear receptor subfamily 4 group A member 2 (Homo sapiens) (UniProt P43354); experiment: ATG_NURR1_TRANS: Attagene TRANS-FACTORIAL HepG2 Assay for human Nuclear Receptor Related Protein 1 (NURR1) (AID 2282985; active = hit-call score of the fitted dose curve at least 0.9, where 1 is the maximum); conditions: HepG2 Attagene TRANS reporter, mRNA readout
Outline: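 HepG2 cells transiently transfected with GAL4-UAS reporter units and chimeric NR-Gal4 constructs; chemical exposure 24 h. Reporter mRNA quantified by RT-PCR, fluorescent labelling and capillary electrophoresis; gain of signal fitted relative to DMSO baseline.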

[13] = target: Transcriptional activator Myb (Homo sapiens) (UniProt P10242); experiment: ATG_Myb_CIS: Attagene CIS-FACTORIAL HepG2 Assay for human Myeloblastosis (Myb) Proto-Oncogene Transcription Factor (AID 2282986); conditions: HepG2 Attagene CIS-FACTORIAL Myb reporter transcription; actives raise or lower the signal
Outline: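 HepG2 cells were transiently transfected with cis-regulated multiple reporter transcription units reflecting endogenous Myb activity, then exposed to compound for 24 hours. Reporter mRNA was measured by RT-PCR with capillary electrophoresis; bidirectional fitting versus DMSO baseline.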

[14] = target: Nuclear respiratory factor 1 (Homo sapiens) (UniProt Q16656); experiment: ATG_NRF1_CIS: Attagene CIS-FACTORIAL HepG2 Assay for human Nuclear Respiratory Factor 1 (NRF1) Orphan Gene (AID 2282987); conditions: HepG2 NRF1 cis-element reporter, Attagene multiplex; actives raise or lower the signal
Outline: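 HepG2 cells transiently transfected with multiple reporter transcription units under cis-regulatory promoter control, so endogenous transcription-factor activity is read. After 24 h compound exposure, reporter mRNA quantified by RT-PCR, fluorescent labelling, HpaI digestion and capillary electrophoresis; bidirectional fitting versus DMSO.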

[15] = ATG_NFI_CIS: Attagene CIS-FACTORIAL HepG2 Assay for human Nuclear Factor I (NFI) (AID 2282989); conditions: HepG2 cis-regulatory reporter, NFI response element transcription; actives raise or lower the signal
Outline: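 Endogenous TF activity in HepG2 cells transiently transfected with cis-element-driven multiplexed reporter units, read 24 h after dosing. Reporter mRNA quantified by RT-PCR, 6-FAM labelling, HpaI digestion and capillary electrophoresis; bidirectional fit versus DMSO.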

[16] = target: Glucocorticoid receptor (Homo sapiens) (UniProt P04150); experiment: ATG_GR_TRANS: Attagene TRANS-FACTORIAL HepG2 Assay for human Glucocorticoid Receptor (GR) (AID 2282978; active = hit-call score of the fitted dose curve at least 0.9, where 1 is the maximum;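 also: activators score as hits since higher reporter transcript over DMSO is fitted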); conditions: HepG2 Attagene TRANS GR reporter, mRNA transcription
Outline: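 HepG2 cells transiently transfected with multiplexed reporter units in which chimeric NR-GAL4 proteins drive GAL4-UAS reporters; 24 h compound exposure. Reporter mRNA measured by RT-PCR, 6-FAM labelling, HpaI digestion and capillary electrophoresis; gain-of-signal fitted versus DMSO.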

[17] = target: Oxysterols receptor LXR-alpha (Homo sapiens) (UniProt Q13133); experiment: ATG_LXRa_TRANS: Attagene TRANS-FACTORIAL HepG2 Assay for human Liver X Receptor alpha (LXRa) (AID 2282980; active = hit-call score of the fitted dose curve at least 0.9, where 1 is the maximum); conditions: HepG2 Attagene TRANS reporter, LXRa transactivation
Outline: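 Transfect HepG2 with GAL4-UAS multiplex reporter constructs (TRANS format, chimeric receptor-GAL4); treat 24 h; extract RNA, reverse-transcribe, PCR-amplify, FAM-label, HpaI-digest; resolve fragments by capillary electrophoresis. Upward response vs DMSO.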

[18] = ATG_TCF_b_cat_CIS: Attagene CIS-FACTORIAL HepG2 Assay for human T-Cell-Factor with beta-catenin (TCF/b-cat) (AID 2282965); conditions: HepG2 TCF/beta-catenin cis-reporter transcription, actives raise or lower the signal
Outline: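 Using capillary electrophoresis as the read-out, labelled reporter cDNA fragments from transiently transfected HepG2 were sized and quantified. Exposure lasted 24 hours; activity in either direction was referenced to DMSO.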

Measured: AC50

Sequence of Bile acid receptor (Homo sapiens) (Q96RI1 whole entry, looked up, the tested form may be a part): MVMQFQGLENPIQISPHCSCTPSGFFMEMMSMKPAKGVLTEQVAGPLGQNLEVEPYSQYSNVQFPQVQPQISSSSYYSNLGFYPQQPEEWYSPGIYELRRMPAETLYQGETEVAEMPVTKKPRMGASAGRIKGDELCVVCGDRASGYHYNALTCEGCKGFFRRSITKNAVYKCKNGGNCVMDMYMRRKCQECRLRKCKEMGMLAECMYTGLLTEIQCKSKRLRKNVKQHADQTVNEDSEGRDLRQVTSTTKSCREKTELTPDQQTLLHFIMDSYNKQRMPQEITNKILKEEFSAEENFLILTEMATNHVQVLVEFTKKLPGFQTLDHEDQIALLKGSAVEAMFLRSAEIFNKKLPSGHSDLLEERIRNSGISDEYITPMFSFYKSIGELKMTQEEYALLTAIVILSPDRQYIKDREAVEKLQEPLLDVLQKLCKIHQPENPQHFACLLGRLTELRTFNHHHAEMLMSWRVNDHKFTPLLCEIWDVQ
Sequence of Transcriptional activator Myb (Homo sapiens) (P10242 whole entry, looked up): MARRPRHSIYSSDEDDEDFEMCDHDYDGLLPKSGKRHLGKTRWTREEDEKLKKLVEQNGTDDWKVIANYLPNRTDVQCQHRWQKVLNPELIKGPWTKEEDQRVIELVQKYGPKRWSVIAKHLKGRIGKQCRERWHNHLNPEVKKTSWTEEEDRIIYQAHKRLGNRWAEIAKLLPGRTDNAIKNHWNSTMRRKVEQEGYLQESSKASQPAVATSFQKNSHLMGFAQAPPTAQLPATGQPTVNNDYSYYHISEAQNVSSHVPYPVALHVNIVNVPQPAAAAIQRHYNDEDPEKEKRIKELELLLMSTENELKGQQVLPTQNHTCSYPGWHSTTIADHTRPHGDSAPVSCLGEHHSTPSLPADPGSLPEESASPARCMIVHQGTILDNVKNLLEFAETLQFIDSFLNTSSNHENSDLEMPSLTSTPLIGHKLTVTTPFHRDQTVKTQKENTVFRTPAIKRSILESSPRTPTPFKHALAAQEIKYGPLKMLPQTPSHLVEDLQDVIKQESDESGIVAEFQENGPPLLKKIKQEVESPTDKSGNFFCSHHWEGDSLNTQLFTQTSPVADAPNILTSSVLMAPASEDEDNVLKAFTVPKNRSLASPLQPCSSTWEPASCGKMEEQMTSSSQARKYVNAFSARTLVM
Sequence of Hepatocyte nuclear factor 4-alpha (Homo sapiens) (P41235 whole entry, looked up, the tested form may be a part): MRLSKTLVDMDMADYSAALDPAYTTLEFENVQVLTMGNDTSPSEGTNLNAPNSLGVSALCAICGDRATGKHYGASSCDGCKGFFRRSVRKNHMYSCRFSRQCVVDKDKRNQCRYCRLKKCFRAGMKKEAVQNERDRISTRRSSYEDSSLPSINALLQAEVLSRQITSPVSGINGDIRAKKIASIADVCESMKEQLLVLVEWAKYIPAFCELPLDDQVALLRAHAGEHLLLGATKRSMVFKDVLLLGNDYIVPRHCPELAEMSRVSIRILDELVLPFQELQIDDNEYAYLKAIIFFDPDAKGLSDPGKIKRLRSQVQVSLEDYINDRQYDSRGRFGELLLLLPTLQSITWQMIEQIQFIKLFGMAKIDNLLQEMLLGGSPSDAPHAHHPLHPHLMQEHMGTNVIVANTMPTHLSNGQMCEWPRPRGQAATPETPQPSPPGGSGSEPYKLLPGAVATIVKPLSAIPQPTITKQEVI
Sequence of Oxysterols receptor LXR-alpha (Homo sapiens) (Q13133 whole entry, looked up, the tested form may be a part): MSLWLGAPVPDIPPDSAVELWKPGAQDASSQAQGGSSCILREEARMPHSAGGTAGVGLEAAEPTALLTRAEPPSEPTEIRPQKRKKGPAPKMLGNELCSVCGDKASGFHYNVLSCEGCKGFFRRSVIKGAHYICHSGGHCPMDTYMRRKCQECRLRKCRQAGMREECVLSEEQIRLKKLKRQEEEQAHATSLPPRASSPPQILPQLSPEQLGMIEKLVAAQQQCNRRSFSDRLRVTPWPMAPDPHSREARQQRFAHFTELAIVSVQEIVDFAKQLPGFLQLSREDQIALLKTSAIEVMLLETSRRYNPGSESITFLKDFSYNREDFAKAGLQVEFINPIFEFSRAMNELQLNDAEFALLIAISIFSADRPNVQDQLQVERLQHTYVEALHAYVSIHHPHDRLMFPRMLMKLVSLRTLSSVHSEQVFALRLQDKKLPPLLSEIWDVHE
Sequence of Nuclear respiratory factor 1 (Homo sapiens) (Q16656 whole entry, looked up): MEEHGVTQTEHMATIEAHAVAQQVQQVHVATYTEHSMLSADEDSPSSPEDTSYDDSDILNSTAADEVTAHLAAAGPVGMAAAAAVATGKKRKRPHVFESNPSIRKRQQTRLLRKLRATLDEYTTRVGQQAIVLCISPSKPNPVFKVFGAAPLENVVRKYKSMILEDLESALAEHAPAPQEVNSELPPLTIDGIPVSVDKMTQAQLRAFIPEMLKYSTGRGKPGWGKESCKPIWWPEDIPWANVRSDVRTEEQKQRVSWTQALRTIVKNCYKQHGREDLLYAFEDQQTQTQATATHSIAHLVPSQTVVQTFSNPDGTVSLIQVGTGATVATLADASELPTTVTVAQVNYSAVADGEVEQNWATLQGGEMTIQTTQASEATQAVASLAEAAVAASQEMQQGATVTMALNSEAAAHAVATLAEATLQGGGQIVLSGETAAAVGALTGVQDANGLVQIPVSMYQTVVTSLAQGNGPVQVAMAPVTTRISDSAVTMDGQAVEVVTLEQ
Sequence of Oxysterols receptor LXR-beta (Homo sapiens) (P55055 whole entry, looked up, the tested form may be a part): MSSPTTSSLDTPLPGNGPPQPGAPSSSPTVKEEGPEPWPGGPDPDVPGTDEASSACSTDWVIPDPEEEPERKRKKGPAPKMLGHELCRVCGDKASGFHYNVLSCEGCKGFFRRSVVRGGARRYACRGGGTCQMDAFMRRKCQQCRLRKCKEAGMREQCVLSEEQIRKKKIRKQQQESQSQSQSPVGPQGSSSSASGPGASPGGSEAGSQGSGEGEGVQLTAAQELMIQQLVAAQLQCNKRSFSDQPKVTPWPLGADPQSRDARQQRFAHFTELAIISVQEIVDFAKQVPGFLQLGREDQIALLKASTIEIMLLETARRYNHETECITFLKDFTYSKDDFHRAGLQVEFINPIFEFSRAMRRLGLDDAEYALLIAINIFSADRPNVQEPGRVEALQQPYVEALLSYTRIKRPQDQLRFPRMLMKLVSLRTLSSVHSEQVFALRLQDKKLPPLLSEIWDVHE
Sequence of Nuclear receptor subfamily 4 group A member 2 (Homo sapiens) (P43354 whole entry, looked up, the tested form may be a part): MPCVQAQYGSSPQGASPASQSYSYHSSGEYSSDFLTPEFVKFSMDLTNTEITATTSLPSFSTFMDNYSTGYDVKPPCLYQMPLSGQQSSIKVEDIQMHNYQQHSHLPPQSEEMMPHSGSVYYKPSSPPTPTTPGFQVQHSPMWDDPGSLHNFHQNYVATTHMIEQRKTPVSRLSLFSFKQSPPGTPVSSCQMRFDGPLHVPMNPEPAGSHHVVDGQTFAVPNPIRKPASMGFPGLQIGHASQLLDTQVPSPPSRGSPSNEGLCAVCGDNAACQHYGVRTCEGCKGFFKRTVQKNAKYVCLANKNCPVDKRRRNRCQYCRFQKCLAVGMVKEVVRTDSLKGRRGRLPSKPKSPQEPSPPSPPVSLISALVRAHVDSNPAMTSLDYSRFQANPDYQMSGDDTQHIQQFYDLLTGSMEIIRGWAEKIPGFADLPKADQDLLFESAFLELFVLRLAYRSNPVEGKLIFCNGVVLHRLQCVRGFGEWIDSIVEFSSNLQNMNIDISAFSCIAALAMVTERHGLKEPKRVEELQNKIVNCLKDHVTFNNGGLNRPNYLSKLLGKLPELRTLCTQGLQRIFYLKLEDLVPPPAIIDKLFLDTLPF
Sequence of Estrogen receptor (Homo sapiens) (P03372 whole entry, looked up, the tested form may be a part): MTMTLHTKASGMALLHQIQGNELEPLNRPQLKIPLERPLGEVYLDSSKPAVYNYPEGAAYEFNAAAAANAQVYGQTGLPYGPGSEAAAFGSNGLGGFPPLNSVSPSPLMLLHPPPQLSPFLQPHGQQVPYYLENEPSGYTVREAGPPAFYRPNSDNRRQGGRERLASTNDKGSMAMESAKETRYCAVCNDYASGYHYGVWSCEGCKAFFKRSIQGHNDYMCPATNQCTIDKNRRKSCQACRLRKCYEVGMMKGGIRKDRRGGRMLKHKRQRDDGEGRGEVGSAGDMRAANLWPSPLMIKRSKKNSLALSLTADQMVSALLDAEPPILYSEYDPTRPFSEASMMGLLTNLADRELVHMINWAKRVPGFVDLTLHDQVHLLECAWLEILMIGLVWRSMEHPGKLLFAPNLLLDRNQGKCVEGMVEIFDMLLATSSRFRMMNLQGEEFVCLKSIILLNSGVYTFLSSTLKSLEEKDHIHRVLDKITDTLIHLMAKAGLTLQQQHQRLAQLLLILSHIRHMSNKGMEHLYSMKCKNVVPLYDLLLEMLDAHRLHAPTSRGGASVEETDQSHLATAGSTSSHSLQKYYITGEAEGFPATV
Sequence of Glucocorticoid receptor (Homo sapiens) (P04150 whole entry, looked up, the tested form may be a part): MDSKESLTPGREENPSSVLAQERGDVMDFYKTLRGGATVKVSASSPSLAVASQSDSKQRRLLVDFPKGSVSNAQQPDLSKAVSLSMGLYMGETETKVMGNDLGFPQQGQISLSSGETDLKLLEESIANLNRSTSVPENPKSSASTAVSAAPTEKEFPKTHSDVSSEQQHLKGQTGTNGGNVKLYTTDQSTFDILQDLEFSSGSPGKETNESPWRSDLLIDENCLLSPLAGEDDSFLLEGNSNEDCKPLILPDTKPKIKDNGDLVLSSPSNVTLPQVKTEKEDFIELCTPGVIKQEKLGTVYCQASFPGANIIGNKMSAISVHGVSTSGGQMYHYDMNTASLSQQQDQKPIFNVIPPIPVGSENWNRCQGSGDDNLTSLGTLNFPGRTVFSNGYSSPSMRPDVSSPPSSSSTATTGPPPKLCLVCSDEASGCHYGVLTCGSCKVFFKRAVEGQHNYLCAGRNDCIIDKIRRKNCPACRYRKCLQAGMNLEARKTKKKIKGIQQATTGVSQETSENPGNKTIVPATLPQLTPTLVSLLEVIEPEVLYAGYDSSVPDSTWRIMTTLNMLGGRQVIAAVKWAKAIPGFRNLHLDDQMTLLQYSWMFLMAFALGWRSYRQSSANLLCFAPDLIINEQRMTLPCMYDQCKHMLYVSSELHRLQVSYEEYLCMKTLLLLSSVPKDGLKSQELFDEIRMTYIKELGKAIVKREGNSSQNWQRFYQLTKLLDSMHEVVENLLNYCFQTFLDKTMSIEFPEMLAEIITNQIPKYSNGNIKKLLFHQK

CN1CCC[C@H]1c1cccnc1
active: [4] 61.2 µM
not listed: [6] | [7] | [12] | [16] | [17] | [18]
inactive: all other assays above

Cc1cc(C)c(O)c(C)c1
active: [4] 100 µM
not listed: [3] | [6] | [8] | [12] | [17] | [18]
inactive: all other assays above

CCC(C)(C)C1CCC(O)CC1 (centres undefined)
not listed: [4] | [7] | [16] | [18]
inactive: all other assays above

OCCC(F)(F)C(F)(F)C(F)(F)C(F)(F)C(F)(F)C(F)(F)C(F)(F)C(F)(F)F
active: [3] 25.8 µM and 150 µM | [4] 7.75 µM | [5] 48.2 µM and 112 µM | [14] 242 µM | [15] 46 µM and 150 µM
inactive: [1] | [2] | [4] | [17] | [8] | [9] | [10] | [11] | [13] | [14]

C#C[C@]1(O)CC[C@H]2[C@@H]3CCC4=CC(=O)CC[C@@H]4[C@H]3CC[C@@]21C
inactive: [18] | [1] | [2] | [5] | [16] | [10] | [13] | [14] | [15]

CCCOc1sc(C(=O)N2CCC(c3cc(CN)ccc3F)CC2)c(C)c1Br
active: [17] 1.34 µM | [8] 1.46 µM
not listed: [6] | [10] | [18]
inactive: all other assays above

COc1cc(CCC(=O)CC(=O)CCc2ccc(O)c(OC)c2)ccc1O
active: [3] 13.7 µM | [13] 67.6 µM
inactive: [1] | [2] | [4] | [5] | [7] | [8] | [9] | [14] | [15]

Oc1cc2ccccc2c2ccccc12
inactive: [1] | [2] | [3] | [4] | [5] | [6] | [16] | [17] | [8] | [10] | [11] | [13] | [14] | [15]
active: [10] 50.8 µM
